According to PubChem BioAssay AID1159580 (chemical genetic matrix, 2015):
The whole screen tested about 5,500 compounds, of which about 2,000 (36%) were called active. About 18% were inconclusive and are not listed. Cut-off read from the data, not from the text of the source: active = normalized growth mostly below about 0.91 (no sharp cut-off); inconclusive = no clear call, values can overlap the other calls; inactive = mostly above about 0.92. Some of the results follow.

Test: chemical genetic growth profiling, strain panel (AID 1159580);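 note: tested at 20 µM; growth read once vehicle control cultures reached saturation at 30 °C; 1 = growth at the plate median or of vehicle wells; lower values mean less growth of the strain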
Settings: S. cerevisiae deletion strains, growth OD
[1] = locus YAL040C, strain CLN3, stronger effect = lower value
[2] = locus YCL061C, strain MRC1 (second series), stronger effect = lower value
[3] = locus YDR363W, strain ESC2, stronger effect = lower value
[4] = locus YER002W, strain NOP16, stronger effect = lower value
[5] = locus YGR078C, strain PAC10, stronger effect = lower value
[6] = locus YJR075W, strain HOC1, stronger effect = lower value
[7] = locus YMR263W, strain SAP30, stronger effect = lower value
[8] = locus YMR307W, strain GAS1, stronger effect = lower value
[9] = locus YNL153C, strain GIM3, stronger effect = lower value
[10] = locus YNL175C, strain NOP13, stronger effect = lower value
[11] = locus YNL197C, strain WHI3, stronger effect = lower value
[12] = locus YNL322C, strain KRE1, stronger effect = lower value
[13] = locus YOR083W, strain WHI5 (second series), stronger effect = lower value
[14] = locus YPL055C, strain LGE1, stronger effect = lower value
[15] = locus YPL241C, strain CIN2, stronger effect = lower value
[16] = locus YHR030C, strain SLT2, stronger effect = lower value

Measured: normalized growth

CNCCNS(=O)(=O)c1cccc2cnccc12
inactive: [1] 1 | [2] 1 | [3] 1.03 | [4] 1 | [5] 1.02 | [6] 1.01 | [7] 0.998 | [8] 1 | [9] 1.01 | [10] 1.01 | [11] 1.04 | locus YNL224C, strain SQS1, stronger effect = lower value 1 | [12] 1.02 | [13] 1 | [14] 1.01 | [15] 0.999

CCOC(=O)c1csc(N/N=C2/CCCc3ccccc32)n1
active: locus YBR229C, strain ROT2, stronger effect = lower value 0.887 | locus YDL101C, strain DUN1, stronger effect = lower value 0.862 | locus YDL134C, strain PPH21, stronger effect = lower value 0.458 | locus YEL061C, strain CIN8, stronger effect = lower value 0.821 | [5] 0.899 | [16] 0.232 | locus YHR087W, strain rtc3, stronger effect = lower value 0.899 | [6] 0.867 | locus YLR039C, strain RIC1, stronger effect = lower value 0.701 | locus YLR085C, strain ARP6, stronger effect = lower value 0.573 | locus YML094W, strain GIM5, stronger effect = lower value 0.749 | locus YMR219W, strain ESC1, stronger effect = lower value 0.92 | [7] 0.88 | [8] 0.631 | [9] 0.915 | locus YNL298W, strain CLA4 (second series), stronger effect = lower value 0.732 | locus YNR030W, strain Alg12, stronger effect = lower value 0.779 | [14] 0.692 | [15] 0.747 | locus YPR135W, strain CTF4, stronger effect = lower value 0.629
inactive: locus YDR150W, strain NUM1, stronger effect = lower value 0.897 | locus YGR229C, strain SMI1, stronger effect = lower value 0.986 | locus YJR043C, strain POL32, stronger effect = lower value 0.965 | locus YLR058C, strain SHM2 (second series), stronger effect = lower value 0.976 | locus YLR262C, strain YPT6, stronger effect = lower value 0.868 | locus YNL128W, strain TEP1, stronger effect = lower value 0.971 | [12] 1 | locus YOL006C, strain TOP1, stronger effect = lower value 0.849

Cc1nccc2c1[nH]c1ccccc12
inactive: locus YAL013W, strain DEP1, stronger effect = lower value 1.01 | locus YAL021C, strain ccr4, stronger effect = lower value 0.956 | locus YAL026C, strain drs2, stronger effect = lower value 0.975 | locus YAL030W, strain snc1, stronger effect = lower value 0.992 | [1] 1.11 | locus YBL061C, strain skt5, stronger effect = lower value 0.975 | locus YBR009C, strain hhf1, stronger effect = lower value 0.971 | locus YBR023C, strain chs3, stronger effect = lower value 0.974 | locus YBR171W, strain sec66, stronger effect = lower value 0.969 | locus YBR231C, strain swc5, stronger effect = lower value 0.972 | locus YBR279W, strain paf1, stronger effect = lower value 0.991 | locus YCL011C, strain gbp2, stronger effect = lower value 0.965 | locus YCL016C, strain dcc1, stronger effect = lower value 0.99 | [2] 1.01 | locus YCL069W, strain vba3, stronger effect = lower value 0.977 | locus YCR088W, strain abp1, stronger effect = lower value 0.977 | locus YDL005C, strain med2, stronger effect = lower value 0.965 | locus YDL040C, strain nat1, stronger effect = lower value 0.983 | locus YDR001C, strain nth1, stronger effect = lower value 0.991 | locus YDR069C, strain doa4, stronger effect = lower value 0.941 | locus YDR137W, strain rgp1, stronger effect = lower value 0.967 | locus YDR159W, strain sac3, stronger effect = lower value 0.989 | locus YDR195W, strain ref2 1.03 | locus YDR297W, strain sur2, stronger effect = lower value 0.976 | locus YDR334W, strain swr1, stronger effect = lower value 0.971 | locus YDR335W, strain msn5, stronger effect = lower value 0.975 | [3] 1 | locus YDR392W, strain spt3, stronger effect = lower value 0.963 | locus YEL003W, strain gim4, stronger effect = lower value 0.983 | locus YEL037C, strain rad23, stronger effect = lower value 0.983 | locus YEL061C, strain CIN8 (second series), stronger effect = lower value 0.944 | [4] 0.991 | locus YER015W, strain faa2, stronger effect = lower value 0.991 | locus YER016W, strain bim1, stronger effect = lower value 0.984 | locus YER111C, strain swi4, stronger effect = lower value 0.973 | locus YER155C, strain BEM2 (second series), stronger effect = lower value 0.954 | locus YFR010W, strain ubp6, stronger effect = lower value 0.955 | locus YGL167C, strain pmr1, stronger effect = lower value 0.996 | locus YGL173C, strain kem1, stronger effect = lower value 0.981 | locus YGL227W, strain vid30, stronger effect = lower value 0.976 | locus YGL240W, strain doc1, stronger effect = lower value 0.968 | locus YGL253W, strain hxk2, stronger effect = lower value 0.959 | [5] 1.02 | locus YHR013C, strain ard1, stronger effect = lower value 0.951 | locus YHR027C, strain rpn1, stronger effect = lower value 0.996 | [16] 1.05 | locus YHR079C, strain IRE1, stronger effect = lower value 1.06 | locus YHR142W, strain chs7, stronger effect = lower value 0.97 | locus YJL092W, strain hpr5, stronger effect = lower value 0.963 | locus YJL095W, strain BCK1 (second series), stronger effect = lower value 0.972 | locus YJL095W, strain BCK1, stronger effect = lower value 1.03 | locus YJL115W, strain asf1, stronger effect = lower value 0.975 | locus YJL129C, strain trk1, stronger effect = lower value 0.959 | locus YJL154C, strain vps35, stronger effect = lower value 0.981 | locus YJL164C, strain tpk1, stronger effect = lower value 0.993 | locus YJL166W, strain qcr8, stronger effect = lower value 0.972 | locus YJL187C, strain SWE1, stronger effect = lower value 0.962 | locus YJR066W, strain TOR1, stronger effect = lower value 0.972 | locus YKL160W, strain elf1, stronger effect = lower value 0.995 | locus YKR026C, strain gcn3, stronger effect = lower value 0.983 | locus YKR091W, strain srl3, stronger effect = lower value 0.973 | locus YLL001W, strain dnm1, stronger effect = lower value 0.977 | locus YLL026W, stronger effect = lower value 0.999 | locus YLL041C, strain sdh2, stronger effect = lower value 0.979 | locus YLR027C, strain aat2, stronger effect = lower value 0.995 | locus YLR113W, strain HOG1, stronger effect = lower value 1.04 | locus YLR221C, strain rsa3, stronger effect = lower value 0.971 | locus YLR258W, strain gsy2, stronger effect = lower value 0.991 | locus YLR262C, strain YPT6 (second series), stronger effect = lower value 0.956 | locus YLR320W, strain mms22, stronger effect = lower value 0.97 | locus YLR342W, strain FKS1, stronger effect = lower value 0.968 | locus YLR357W, strain rsc2, stronger effect = lower value 1.04 | locus YLR370C, strain arc18, stronger effect = lower value 0.968 | locus YLR384C, strain iki3, stronger effect = lower value 0.996 | locus YML120C, strain ndi1, stronger effect = lower value 0.982 | locus YMR058W, strain fet3, stronger effect = lower value 0.983 | locus YMR125W, strain sto1, stronger effect = lower value 1.02 | locus YMR129W, stronger effect = lower value 0.984 | locus YMR205C, strain PFK2, stronger effect = lower value 1.01 | locus YMR231W, strain pep5, stronger effect = lower value 0.977 | [8] 1.01 | locus YNL071W, strain lat1, stronger effect = lower value 0.973 | locus YNL183C, strain NPR1, stronger effect = lower value 0.993 | [11] 0.955 | locus YNL209W, strain ssb2, stronger effect = lower value 0.993 | locus YNL248C, strain rpa49, stronger effect = lower value 0.955 | locus YNL322C, strain KRE1 (second series), stronger effect = lower value 0.993 | [12] 1.01 | locus YNR049C, strain mso1, stronger effect = lower value 0.976 | locus YOR001W, strain rrp6, stronger effect = lower value 0.943 | locus YOR070C, strain gyp1, stronger effect = lower value 0.98 | locus YOR080W, strain dia2, stronger effect = lower value 0.986 | [13] 1.03 | locus YOR083W, strain WHI5, stronger effect = lower value 0.994 | locus YOR106W, strain vam3, stronger effect = lower value 0.958 | locus YOR231W, strain MKK1, stronger effect = lower value 1.06 | locus YOR265W, strain rbl2, stronger effect = lower value 0.972 | locus YOR270C, strain vph1, stronger effect = lower value 0.913 | locus YOR290C, strain snf2, stronger effect = lower value 0.994 | locus YPL051W, strain arl3, stronger effect = lower value 0.988 | locus YPL078C, strain atp4, stronger effect = lower value 0.972 | locus YPL106C, strain sse1, stronger effect = lower value 0.978 | locus YPL240C, strain hsp82, stronger effect = lower value 0.986 | [15] 1.01 | locus YPL256C, strain CLN2, stronger effect = lower value 1.04
active: [10] 0.39
